Screens deposited in PubChem BioAssay by National Center for Advancing Translational Sciences (NCATS).
Compounds with a hit are over-represented: about 4% of the library has one in this group of screens.
D1 antag: antagonists of human D1 dopamine receptor; activity change, negative = inhibition, % at 10 µM; HEK293 TREx D1 cells, calcium flux, dopamine EC80; active compounds read low; hit rate 3.2% among 360,000; in the data active means activity change below about -30%; further: on the % scale 0 is the no-effect control and ±100 the full control effect
Target sequence (P21728 whole entry, looked up): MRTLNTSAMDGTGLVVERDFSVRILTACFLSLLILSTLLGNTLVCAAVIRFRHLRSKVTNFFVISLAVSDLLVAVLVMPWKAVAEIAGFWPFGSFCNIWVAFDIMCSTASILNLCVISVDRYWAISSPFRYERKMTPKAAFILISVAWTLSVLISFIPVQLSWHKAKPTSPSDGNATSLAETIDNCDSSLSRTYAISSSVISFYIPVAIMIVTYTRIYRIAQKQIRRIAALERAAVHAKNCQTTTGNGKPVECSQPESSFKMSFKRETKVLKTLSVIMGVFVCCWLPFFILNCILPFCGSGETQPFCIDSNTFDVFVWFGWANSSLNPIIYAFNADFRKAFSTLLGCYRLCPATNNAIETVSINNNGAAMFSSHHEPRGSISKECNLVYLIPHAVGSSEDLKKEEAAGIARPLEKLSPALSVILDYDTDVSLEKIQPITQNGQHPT
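Tetracycline-induced HEK293 Trex D1 cells, force-coupled to calcium, dye-loaded; compounds added and read 180 s, then EC80 dopamine added and calcium flux tracked kinetically another 180 s.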
TRHR agonist: agonists of human TRH receptor; P34981; activation, % at 2 µM; TRHR cells, calcium flux fluo-8, FDSS agonist mode; AID 493084; hit rate 0.18% among 360,000; further: 0% is about no effect
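Agonist-mode FDSS calcium read (Ex 480/Em 530, 1 s cycles) in 1536-well TRHR cells with fluo-8 dye, after 10-cycle baseline and 23 nL compound addition; TRH at EC20 (10 nM final) added afterwards for the enhancer phase.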
D1 agonist: human D1 receptor agonism; hit rate 1% among 360,000; P21728; HEK293 T-REx D1 cells, calcium flux, agonist mode; activation, % at 2 µM; AID 504660; further: 0% is about no effect
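Agonism was scored from calcium flux recorded over 180 s (1 read/s) after pintool compound addition, following a 10-cycle baseline. Cells were inducible force-coupled HEK293 TREx D1, plated overnight at 30 C and loaded with no-wash calcium dye.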
Glioma ERSR ind: ER stress response induction in glioma. AID 602332. Potency, µM, for inactives: top-dose activation, actives largely listed as activators. hit rate 0.02% among 420,000. U87-MG GRP78 promoter luciferase reporter, 16 h; active means well fitted activation curve with a large enough effect; further: potency means the concentration at half of the fitted maximal effect; series mostly up to about 76 µM; % of control where 0% means no effect; nearly all actives have a fitted effect of over 35% in size
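ERSR induction read as luciferase luminescence (Bright-Glo, 10 min at room temperature) in stably transfected human U87-MG glioma cells exposed to compounds for 16 h, using GRP78 as sensor.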
D1 PAM: human D1 dopamine receptor positive modulation. P21728. HEK293 TREx D1 cells, calcium flux, dopamine EC20 potentiation. potentiation, % at 10 µM. hit rate 0.036% among 360,000. AID 504651; in the data active means potentiation above about 30%; further: 0% is about no effect
TRHR enhancer: allosteric enhancers of human TRH receptor | P34981 | TRHR cells, fluo-8 calcium fluorescence, EC20 TRH enhancement | enhancement, % at 2 µM | hit rate 0.66% among 360,000; in the data active means enhancement above about 30%; further: 0% is about no effect
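Enhancer read-out: after compound pinning and an initial kinetic agonist-mode read, an EC20 of TRH (10 nM final) was injected and fluo-8 calcium signal (Ex 480/Em 530) followed at 1 s/cycle for 100 cycles in TRHR-expressing cells.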
Numbers without * were called inactive; / = not tested or not shown; ! = not confirmed by another sample. Unless noted, no stated cut-off is given here; in the data, active means activation above about 30%; inactive means the rest.

SMILES	D1 antag	TRHR agonist	D1 agonist	Glioma ERSR ind	D1 PAM	TRHR enhancer
COc1ccc(Sc2ncnc3onc(C)c23)cc1	-42*	1	-1	-2%	-3	-1
Cc1nn(C(C)C)c(C)c1CN1CCC(C(=O)Nc2cccc(-c3cccc(F)c3)c2)CC1	8	1	32*	-4%	-7	1
CN(C)C(CNC(=O)c1ccc(NS(=O)(=O)c2ccc(F)cc2)cc1)c1ccco1 (configuration not stated)	-7	0	2	-4%	2	3
COC(=O)Nc1ccc(S(=O)(=O)N2CCCc3ccccc32)cc1	-38*	0	5	5%	-2	-3
O=C(NCCCN1CCN(c2cccc(Cl)c2)CC1)C1CCC(=O)N1Cc1ccccc1Cl (configuration not stated)	-38*	0	11	-7%	-10	-4
CCOC(=O)C1=C(CN2CCC(C)CC2)NC(=O)NC1c1ccc(F)cc1 (configuration not stated)	-13	0	0	-4%	-1	7
C=CSc1sc(Cl)c(N(CC)CC)c1[N+](=O)[O-]	12	0	5	-3%	-5	2
Cc1ccc(S(=O)(=O)N2CCN(C(=O)COC(=O)CC(C)c3ccccc3)CC2)c(C)c1 (configuration not stated)	11	0	15	-3%	1	-2
Cc1cccc(NC(=O)CSc2nnc(-c3cc(C)n(-c4ccccc4)c3C)o2)c1C	-22	0	0	3%	-8	-1
CCCOc1ccc(/C=N/NC(=O)c2ccc3c(c2)OCO3)c(OCCC)c1	-42*	0	5	-1%	/	-7
COC(=O)c1ccc(OC(=O)CS(=O)c2ccccc2[N+](=O)[O-])cc1 (configuration not stated)	-1	0	1	-3%	0	4
CCOC(=O)/C=C1\NC(C)(C)Cc2cc(OC)c(OC)cc21	-41*	1	0	-6%	-6	22
CN(CC(=O)Nc1ccc(OC(F)(F)F)cc1)C1CCCCC1	-27	3	8	9%	-3	-5
O=C(NC1CCCN(Cc2ccc(Cl)cc2)C1)C1CCC1 (configuration not stated)	-7	-2	2	-2%	-3	31*
CC(NC(=O)c1ccc(Br)o1)C1CCCO1 (configuration not stated)	-31*	0	0	0%	-10	-6
Cc1cc(N2CCCCC2)nc(N)n1	5	42*	19	0%	-1	-5
O=C(CCCc1nc2ccccc2s1)N1CCN(c2ccccc2)CC1	-43*	-1	0	3%	-14	0
CCOc1ccc(N(CC(=O)NCCOc2ccc(C)cc2)S(=O)(=O)c2ccccc2)cc1	-38*	1	54*	-5%	12	13
CN(C(=O)COC(=O)c1ccccc1OCc1ccc(F)cc1)C1CCS(=O)(=O)C1 (configuration not stated)	-31*	1	-1	-5%	-6	12
COc1cc(Cl)cc2c1Sc1ccccc1/C2=C/CCN(C)C	-62*	1	18	-3%	-9	4
CN1C[C@H]2c3ccccc3Oc3ccc(Cl)cc3[C@@H]2C1	/	/	/	-4%	/	/
OC1(c2cccnc2)CCN(Cc2ccc3c(c2)CN(Cc2ccsc2)CCO3)CC1	/	/	/	-3%	/	/
COc1ccc(C2(C)NC(=O)N(CC(=O)NC3(C#N)CCCCC3)C2=O)cc1 (configuration not stated)	-2	0	2	-2%	6	3
COc1ccc(Oc2ccc(/C=N/NC(=O)c3cccnc3)cc2[N+](=O)[O-])cc1	-43*	-1	-3	2%	-8	-26
CC(=O)Oc1ccc(-c2nc(-c3ccccc3)no2)cc1	/	/	/	-4%	/	/
SMILES	D1 antag	TRHR agonist	D1 agonist	Glioma ERSR ind	D1 PAM	TRHR enhancer
COc1ccc(C(=O)Nc2ncc(C)s2)cc1S(=O)(=O)N1CCOCC1	12	2	0	1%	-4	32*
O=C(Cn1ncc(Cl)c(Cl)c1=O)NC1CCCCC1	-37*	0	2	-15%	-11	-3
Fc1cccc(Nc2c3c(nc4ccccc24)CCC3)c1	-53*	0	6	-1%	-12	-4
Cn1c2ccccc2c(=O)c2c(=O)n(C3CCCCCC3)c(C3CCCCC3)nc21	-27	29	121*	-4%	5	-7
Cc1cc(OCC(=O)Nc2cccc(S(=O)(=O)N3CCCC3)c2)ccc1Cl	-30*	1	23	-4%	2	0
COC(=O)c1ccc(C(=O)OC)c(NC2=NS(=O)(=O)c3ccccc32)c1	-3	-2	1	-6%	-4	0
O=P(Cc1ccccc1)(c1ccccc1)c1ccccc1	-25	-1	1	-3%	-12	2
S=C1NC2=C(CCCC2=C2SCCS2)C(c2ccccc2)N1 (configuration not stated)	8	0	2	7%	-2	37*
CCc1ccc2oc(-c3ccc(C)c(NC(=O)COc4ccccc4Cl)c3)nc2c1	/	/	/	-5%	/	/
C1CCN(c2c3c(nc4nnnn24)CCCC3)CC1	-2	1	1	0%	-6	4
C/C(=N\NC(=O)c1cccc(S(=O)(=O)N2CCOCC2)c1)c1cc2ccccc2o1	-5	0	0	-3%	3	10
C=C(C)CC1Nc2ccccc2NC1CC(=C)C (configuration not stated)	-62*	9	5	0%	1	1
Cc1ccc2occ(CC(=O)N(Cc3ccc(N(C)C)cc3)C3CCS(=O)(=O)C3)c2c1 (configuration not stated)	-43*	-1	1	-1%	2	2
O=C(NCCN1CCN(c2ccccc2F)CC1)C1c2ccccc2C(=O)N2CCc3ccccc3C12 (configuration not stated)	-44*	0	0	-4%	-4	1
CO[C@H]1COC(=O)C/C=C\[C@@H](C)COC(=O)[C@H]2CCCN2C(=O)C/C=C\[C@H]1C	/	/	/	-3%	/	/
Fc1ccc(CCNc2ncnc3nc[nH]c23)cc1	/	/	/	1%	/	/
CCOC(=O)N1CCC(NC(=O)c2cnn3c2NC(c2ccco2)CC3C(F)(F)F)CC1 (configuration not stated)	-2	-1	2	-6%	-8	32*
Cc1ccccc1C(=O)NNC(=S)NC(=O)c1cccs1	-29	21	136*	-3%	-9	-7
O=C(O)CC(c1cccc(C(F)(F)F)c1)N1CCS(=O)(=O)CC1 (configuration not stated)	-35*	-1	-1	-6%	-4	-5
OCCN1CCN(Cc2ccc3c(c2)CN(Cc2ccc4ccccc4c2)CCO3)CC1	/	/	/	-6%	/	/
O=C1C=CC(=O)N1Nc1ccc(Br)cc1	5	1	9	-4%	-5	33*
